From PMC11006913 come the findings set out here.

VAX1 (Homo sapiens, UniProt Q5SQQ9 86-172), sequence (Q5SQQ9 86-172): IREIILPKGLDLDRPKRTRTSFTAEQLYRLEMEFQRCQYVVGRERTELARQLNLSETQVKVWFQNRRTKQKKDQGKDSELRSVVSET
VAX1 (Homo sapiens, UniProt Q5SQQ9 86-172, T142I), sequence (Q5SQQ9 86-172 T142I): as the sequence (Q5SQQ9 86-172) above, with T57I counted along it

One assay concerns the target VAX1 (Homo sapiens, UniProt Q5SQQ9 86-172). Nature of the assay: PBM; 200 nM protein, PBS. As to conditions: dsDNA, one strand shown.
As to CATTTAAG, the binding signal was 10.9 upbm affinity estimate (log intensity, higher = more binding, comparable within an allelic series).
As for AGCCATTA, the binding signal is 11.7 upbm affinity estimate (log intensity, higher = more binding, comparable within an allelic series).
Still for that read-out and setting: the same measure for ATATGGAC: 9.25 upbm affinity estimate (log intensity, higher = more binding, comparable within an allelic series).
Same read-out and setting: under AGCCTCCG stands 6.91 upbm affinity estimate (log intensity, higher = more binding, comparable within an allelic series); under CTCCGTGC, 6.97 upbm affinity estimate (log intensity, higher = more binding, comparable within an allelic series); under AGGCGGGA, 6.99 upbm affinity estimate (log intensity, higher = more binding, comparable within an allelic series).
On to CGTTGGGC, for which the binding signal was 7.21 upbm affinity estimate (log intensity, higher = more binding, comparable within an allelic series).
Still for that read-out and setting: under GGTATACC stands 7.63 upbm affinity estimate (log intensity, higher = more binding, comparable within an allelic series); under ACAATAAT, 11.2 upbm affinity estimate (log intensity, higher = more binding, comparable within an allelic series); under ACTAACGA, 9.28 upbm affinity estimate (log intensity, higher = more binding, comparable within an allelic series).
For the sequence CCGGCAGC, the binding signal is 7.15 upbm affinity estimate (log intensity, higher = more binding, comparable within an allelic series).
With AATTGACG, the binding signal is 10.6 upbm affinity estimate (log intensity, higher = more binding, comparable within an allelic series).
Turning to CGTAATGA, the binding signal is 12.7 upbm affinity estimate (log intensity, higher = more binding, comparable within an allelic series).
On the same count and under the same terms, under CCGGCTTC stands 6.96 upbm affinity estimate (log intensity, higher = more binding, comparable within an allelic series); under ATCGTTCA, 9.46 upbm affinity estimate (log intensity, higher = more binding, comparable within an allelic series); under ATTTATAA, 10.7 upbm affinity estimate (log intensity, higher = more binding, comparable within an allelic series).
Turning to CAGCCGTA, the binding signal was 7.32 upbm affinity estimate (log intensity, higher = more binding, comparable within an allelic series).
On to CAACGCGG, for which the binding signal was 7.3 upbm affinity estimate (log intensity, higher = more binding, comparable within an allelic series).
As to CATTACGC, the binding signal was 11.1 upbm affinity estimate (log intensity, higher = more binding, comparable within an allelic series).
The same measure, in the same setting: the same measure for TTATGGAA: 9.61 upbm affinity estimate (log intensity, higher = more binding, comparable within an allelic series).
As to ATAACGTG, the binding signal is 9.01 upbm affinity estimate (log intensity, higher = more binding, comparable within an allelic series).
The same measure, in the same setting: under ACGCATAA stands 9.35 upbm affinity estimate (log intensity, higher = more binding, comparable within an allelic series); under GCTCAGCC, 6.9 upbm affinity estimate (log intensity, higher = more binding, comparable within an allelic series).
On the same count and under the same terms, the same measure for CGCGGCAC: 6.77 upbm affinity estimate (log intensity, higher = more binding, comparable within an allelic series); for GGCTAAAC: 9.05 upbm affinity estimate (log intensity, higher = more binding, comparable within an allelic series).
On the same count and under the same terms, under CCTGCAGA stands 7.26 upbm affinity estimate (log intensity, higher = more binding, comparable within an allelic series); under AATATGCT, 9.71 upbm affinity estimate (log intensity, higher = more binding, comparable within an allelic series).
Regarding AAGGTCAT, the binding signal was 9.64 upbm affinity estimate (log intensity, higher = more binding, comparable within an allelic series).
Same read-out and setting: under TATAAAGA stands 9.93 upbm affinity estimate (log intensity, higher = more binding, comparable within an allelic series); under CGCGCTAG, 7.18 upbm affinity estimate (log intensity, higher = more binding, comparable within an allelic series).
The same measure, in the same setting: the same measure for CGACTCCG: 6.81 upbm affinity estimate (log intensity, higher = more binding, comparable within an allelic series).
On the same count and under the same terms, the same measure for GTGATAAC: 9.19 upbm affinity estimate (log intensity, higher = more binding, comparable within an allelic series); for ATATTACC: 11.5 upbm affinity estimate (log intensity, higher = more binding, comparable within an allelic series); for AGATGAGC: 8.9 upbm affinity estimate (log intensity, higher = more binding, comparable within an allelic series).
As for AAGTAAAT, the binding signal was 10.5 upbm affinity estimate (log intensity, higher = more binding, comparable within an allelic series).
Still for that read-out and setting: under CGGAGACC stands 6.9 upbm affinity estimate (log intensity, higher = more binding, comparable within an allelic series).
Consider AGGGCCCT, for which the binding signal is 7.2 upbm affinity estimate (log intensity, higher = more binding, comparable within an allelic series).
Same read-out and setting: under GCGGAGAC stands 7.14 upbm affinity estimate (log intensity, higher = more binding, comparable within an allelic series); under CCTTCGCC, 7.18 upbm affinity estimate (log intensity, higher = more binding, comparable within an allelic series).

Another assay addresses VAX1 (Homo sapiens, UniProt Q5SQQ9 86-172, T142I). The assay is described as follows: PBM; 200 nM protein, PBS. As to conditions: dsDNA, one strand shown.
For CATTTAAG, the binding signal is 10.6 upbm affinity estimate (log intensity, higher = more binding, comparable within an allelic series).
The same measure, in the same setting: the same measure for AGCCATTA: 11.3 upbm affinity estimate (log intensity, higher = more binding, comparable within an allelic series).
Regarding ATATGGAC, the binding signal is 8.78 upbm affinity estimate (log intensity, higher = more binding, comparable within an allelic series).
The same measure, in the same setting: under AGCCTCCG stands 7 upbm affinity estimate (log intensity, higher = more binding, comparable within an allelic series); under CTCCGTGC, 7.18 upbm affinity estimate (log intensity, higher = more binding, comparable within an allelic series); under AGGCGGGA, 7.2 upbm affinity estimate (log intensity, higher = more binding, comparable within an allelic series).
For the sequence CGTTGGGC, the binding signal was 7.31 upbm affinity estimate (log intensity, higher = more binding, comparable within an allelic series).
On the same count and under the same terms, under GGTATACC stands 7.37 upbm affinity estimate (log intensity, higher = more binding, comparable within an allelic series); under ACAATAAT, 11 upbm affinity estimate (log intensity, higher = more binding, comparable within an allelic series); under ACTAACGA, 8.88 upbm affinity estimate (log intensity, higher = more binding, comparable within an allelic series).
Take CCGGCAGC: the binding signal was 7.15 upbm affinity estimate (log intensity, higher = more binding, comparable within an allelic series).
On the same count and under the same terms, under AATTGACG stands 10.1 upbm affinity estimate (log intensity, higher = more binding, comparable within an allelic series); under CGTAATGA, 12.2 upbm affinity estimate (log intensity, higher = more binding, comparable within an allelic series); under CCGGCTTC, 7.09 upbm affinity estimate (log intensity, higher = more binding, comparable within an allelic series).
As for ATCGTTCA, the binding signal was 9.08 upbm affinity estimate (log intensity, higher = more binding, comparable within an allelic series).
Same read-out and setting: under ATTTATAA stands 10.5 upbm affinity estimate (log intensity, higher = more binding, comparable within an allelic series); under CAGCCGTA, 7.28 upbm affinity estimate (log intensity, higher = more binding, comparable within an allelic series); under CAACGCGG, 7.21 upbm affinity estimate (log intensity, higher = more binding, comparable within an allelic series).
On the same count and under the same terms, the same measure for CATTACGC: 10.6 upbm affinity estimate (log intensity, higher = more binding, comparable within an allelic series); for TTATGGAA: 9.32 upbm affinity estimate (log intensity, higher = more binding, comparable within an allelic series); for ATAACGTG: 8.66 upbm affinity estimate (log intensity, higher = more binding, comparable within an allelic series).
Same read-out and setting: the same measure for ACGCATAA: 8.83 upbm affinity estimate (log intensity, higher = more binding, comparable within an allelic series).
Turning to GCTCAGCC, the binding signal is 6.99 upbm affinity estimate (log intensity, higher = more binding, comparable within an allelic series).
In the case of CGCGGCAC, the binding signal was 7.02 upbm affinity estimate (log intensity, higher = more binding, comparable within an allelic series).
Same read-out and setting: under CCTGCAGA stands 7.33 upbm affinity estimate (log intensity, higher = more binding, comparable within an allelic series); under AATATGCT, 9.56 upbm affinity estimate (log intensity, higher = more binding, comparable within an allelic series); under AAGGTCAT, 9.26 upbm affinity estimate (log intensity, higher = more binding, comparable within an allelic series).
Regarding TATAAAGA, the binding signal was 9.32 upbm affinity estimate (log intensity, higher = more binding, comparable within an allelic series).
Consider CGCGCTAG, for which the binding signal was 7.3 upbm affinity estimate (log intensity, higher = more binding, comparable within an allelic series).
With CGACTCCG, the binding signal is 7.11 upbm affinity estimate (log intensity, higher = more binding, comparable within an allelic series).
With GTGATAAC, the binding signal is 8.78 upbm affinity estimate (log intensity, higher = more binding, comparable within an allelic series).
Same read-out and setting: under ATATTACC stands 11.2 upbm affinity estimate (log intensity, higher = more binding, comparable within an allelic series); under AAGTAAAT, 10.2 upbm affinity estimate (log intensity, higher = more binding, comparable within an allelic series); under CGGAGACC, 7.22 upbm affinity estimate (log intensity, higher = more binding, comparable within an allelic series).
Still for that read-out and setting: the same measure for AGGGCCCT: 7.19 upbm affinity estimate (log intensity, higher = more binding, comparable within an allelic series); for GCGGAGAC: 7.32 upbm affinity estimate (log intensity, higher = more binding, comparable within an allelic series); for CCTTCGCC: 7.38 upbm affinity estimate (log intensity, higher = more binding, comparable within an allelic series).

A further assay deals with VAX1 (Homo sapiens, UniProt Q5SQQ9 86-172, K157R). The assay is described as follows: PBM; 200 nM protein, PBS. The settings on record: dsDNA, one strand shown.
VAX1 (Homo sapiens, UniProt Q5SQQ9 86-172, K157R), sequence (Q5SQQ9 86-172 K157R): as the sequence (Q5SQQ9 86-172) above, with K72R counted along it
CATTTAAG: the binding signal is 10.6 upbm affinity estimate (log intensity, higher = more binding, comparable within an allelic series).
The same measure, in the same setting: under AGCCATTA stands 11.2 upbm affinity estimate (log intensity, higher = more binding, comparable within an allelic series); under ATATGGAC, 8.81 upbm affinity estimate (log intensity, higher = more binding, comparable within an allelic series).
With AGCCTCCG, the binding signal is 6.91 upbm affinity estimate (log intensity, higher = more binding, comparable within an allelic series).
On the same count and under the same terms, under CTCCGTGC stands 6.81 upbm affinity estimate (log intensity, higher = more binding, comparable within an allelic series); under AGGCGGGA, 7.24 upbm affinity estimate (log intensity, higher = more binding, comparable within an allelic series); under CGTTGGGC, 7.23 upbm affinity estimate (log intensity, higher = more binding, comparable within an allelic series).
The same measure, in the same setting: under GGTATACC stands 7.24 upbm affinity estimate (log intensity, higher = more binding, comparable within an allelic series); under ACAATAAT, 10.9 upbm affinity estimate (log intensity, higher = more binding, comparable within an allelic series); under ACTAACGA, 9.23 upbm affinity estimate (log intensity, higher = more binding, comparable within an allelic series).
For CCGGCAGC, the binding signal was 7.17 upbm affinity estimate (log intensity, higher = more binding, comparable within an allelic series).
Still for that read-out and setting: the same measure for AATTGACG: 10.2 upbm affinity estimate (log intensity, higher = more binding, comparable within an allelic series).
Take CGTAATGA: the binding signal was 12.2 upbm affinity estimate (log intensity, higher = more binding, comparable within an allelic series).
Still for that read-out and setting: under CCGGCTTC stands 6.93 upbm affinity estimate (log intensity, higher = more binding, comparable within an allelic series).
Turning to ATCGTTCA, the binding signal was 9.31 upbm affinity estimate (log intensity, higher = more binding, comparable within an allelic series).
Take ATTTATAA: the binding signal is 10.4 upbm affinity estimate (log intensity, higher = more binding, comparable within an allelic series).
Same read-out and setting: the same measure for CAGCCGTA: 7.24 upbm affinity estimate (log intensity, higher = more binding, comparable within an allelic series).
Still for that read-out and setting: under CAACGCGG stands 7.43 upbm affinity estimate (log intensity, higher = more binding, comparable within an allelic series).
CATTACGC: the binding signal is 10.7 upbm affinity estimate (log intensity, higher = more binding, comparable within an allelic series).
Turning to TTATGGAA, the binding signal is 9.34 upbm affinity estimate (log intensity, higher = more binding, comparable within an allelic series).
Still for that read-out and setting: under ATAACGTG stands 8.79 upbm affinity estimate (log intensity, higher = more binding, comparable within an allelic series); under ACGCATAA, 8.87 upbm affinity estimate (log intensity, higher = more binding, comparable within an allelic series); under GCTCAGCC, 6.88 upbm affinity estimate (log intensity, higher = more binding, comparable within an allelic series).
In the case of CGCGGCAC, the binding signal was 7.21 upbm affinity estimate (log intensity, higher = more binding, comparable within an allelic series).
On to GGCTAAAC, for which the binding signal was 8.95 upbm affinity estimate (log intensity, higher = more binding, comparable within an allelic series).
The same measure, in the same setting: the same measure for CCTGCAGA: 7.23 upbm affinity estimate (log intensity, higher = more binding, comparable within an allelic series).
With AATATGCT, the binding signal was 9.53 upbm affinity estimate (log intensity, higher = more binding, comparable within an allelic series).
With AAGGTCAT, the binding signal was 9.4 upbm affinity estimate (log intensity, higher = more binding, comparable within an allelic series).
Same read-out and setting: the same measure for TATAAAGA: 9.28 upbm affinity estimate (log intensity, higher = more binding, comparable within an allelic series).
CGCGCTAG: the binding signal was 7.16 upbm affinity estimate (log intensity, higher = more binding, comparable within an allelic series).
For CGACTCCG, the binding signal is 7.09 upbm affinity estimate (log intensity, higher = more binding, comparable within an allelic series).
On the same count and under the same terms, the same measure for GTGATAAC: 8.95 upbm affinity estimate (log intensity, higher = more binding, comparable within an allelic series); for ATATTACC: 11.4 upbm affinity estimate (log intensity, higher = more binding, comparable within an allelic series).
Consider AGATGAGC, for which the binding signal was 8.88 upbm affinity estimate (log intensity, higher = more binding, comparable within an allelic series).
On the same count and under the same terms, under AAGTAAAT stands 10.2 upbm affinity estimate (log intensity, higher = more binding, comparable within an allelic series); under CGGAGACC, 7.28 upbm affinity estimate (log intensity, higher = more binding, comparable within an allelic series); under AGGGCCCT, 7.36 upbm affinity estimate (log intensity, higher = more binding, comparable within an allelic series).
Turning to GCGGAGAC, the binding signal was 7.29 upbm affinity estimate (log intensity, higher = more binding, comparable within an allelic series).
As for CCTTCGCC, the binding signal is 7.16 upbm affinity estimate (log intensity, higher = more binding, comparable within an allelic series).
